# Laboratory results: PubChem BioAssay AID686978 (National Center for Advancing Translational Sciences (NCATS), 2013)
# Hit rate of the full screen: of about 420,000 compounds, about 64,000 (15%) were called active. Another 27% or so got no clear call; they are omitted. Calls follow the shape of the dose curve; as a rule, active = well fitted inhibition curve with a large enough effect; inconclusive = small, poorly fitted or top-dose-only effect; inactive = flat fitted curve, though single readings scatter. These entries were drawn from the full list.
# Assay: qHTS for Inhibitors of human tyrosyl-DNA phosphodiesterase 1 (TDP1): qHTS in cells in absence of CPT; also: nearly all actives have a fitted effect of over 55% in size
# Settings: DT40 Tdp1-/- hTDP1 cells, no CPT, ATP luminescence, 48 h; activity change, negative = growth inhibition: at 46.2 µM (top of the series)
# Procedure, shortened: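 Stably hTDP1-transfected Tdp1-null chicken DT40 cells were treated with library compounds minus camptothecin and grown for at least 48 hr at 37 °C, after which cellular ATP was quantified by luminescence.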
# % is scaled to controls: 0 for no effect and ±100 for the full control effect; potency is read from the fitted curve at half-maximal effect.
SMILES,"activity change, negative = growth inhibition",Potency
O=C(Cn1nnc2ccccc2c1=O)NCc1ccc(Cl)cc1,-26.9% (inactive),
Cc1cc(C(=O)N2CCCC2(C)C(=O)O)c(C)o1 (stereo not given),-1.92% (inactive),
COC(=O)c1sc(NC(=O)c2ccc(OC)cc2OC)nc1C,-21.8% (inactive),
Cc1onc(-c2ccccc2Cl)c1C(=O)OCc1nnc(-c2ccccc2)o1,,23.1 µM (active)
Cc1ccc(C(=O)NCCSc2c(C)[nH]c3ccccc23)cc1C,,25.9 µM (active)
CN(C)C(=O)c1ccc2c(c1)C1C3CCC(C3)C1C(c1ccccc1)N2 (stereo not given),,18.4 µM (active)
COc1ccc(Cl)cc1N(CC(=O)N/N=C/c1ccc(OCC(N)=O)cc1)S(C)(=O)=O,-9.15% (inactive),
c1ccc(Cn2nnc3c(N4CCCCC4)ncnc32)cc1,,8.91 µM (active)
O=C(CCc1cn(Cc2ccc(F)cc2)c2ccccc12)NC1CCCCC1,-9.81% (inactive),
O=S(=O)(c1ccc(F)cc1)N1CCN(C(=S)NC2CCCC2)CC1,,inactive
CN(Cc1ccccc1)CC(O)COc1ccc(CNCc2cc3ccccc3s2)cc1 (stereo not given),,29.1 µM (active)
Cc1ccc(Cn2ccc(NC(=O)C3C4CCC(C4)C3C(=O)O)n2)cc1 (stereo not given),-23.8% (inactive),
CN(C(=O)c1ccc(NC(=O)Cc2cccc(NC(=O)C3CCN(C(=O)c4ccccc4)CC3)c2)cc1)C1CC1,1.83% (inactive),
O=c1[nH]c2cccnc2n1-c1ccc([N+](=O)[O-])cc1,28.4% (inactive),
COCCCNC(=O)Cn1c(=O)n(Cc2ccccc2Cl)c(=O)c2cc(OC)c(OC)cc21,-12.9% (inactive),
CCOC(=O)CNC(=O)CSc1nnc(-c2cccc(OC)c2)n1CC,-6.98% (inactive),
O=C(c1cccc(S(=O)(=O)N2CCOCC2)c1)N1CCOCC1,3.04% (inactive),
O=C(O)COCC(=O)NCc1csc2ccc(Cl)cc12,1.54% (inactive),
CCOC(=O)/C(C#N)=C/c1ccc(N2CCCCC2)cc1,3.19% (inactive),
COc1ccc(C2NC(=O)C(=O)/C2=C(\O)c2ccc(Cl)cc2)cc1OC (stereo not given),-6.54% (inactive),
NS(=O)(=O)c1ccc(NC(=O)CSc2nnc3c(n2)[nH]c2ccccc23)cc1,-0.0777% (inactive),
CCCC(=O)Nc1ccc2oc(-c3ccc(O)c(Br)c3)nc2c1,-12.9% (inactive),
CNC(=O)NC(=O)C(OC(=O)c1cccc(S(=O)(=O)N2CCCCC2)c1)c1ccccc1 (stereo not given),-15% (inactive),
COC(=O)c1ccc(COc2ccc(/C=N/NC(=O)C(=O)Nc3ccc(OC)cc3)cc2OC)o1,-23.3% (inactive),
CC(C)c1nc(-c2ccccn2)no1,-11.4% (inactive),
CC1CCC2(CC1)NC(=O)N(CC(=O)NCc1ccco1)C2=O (stereo not given),-3.31% (inactive),
COc1ccc(C(CC(=O)c2ccccc2)S(=O)(=O)c2ccccc2)cc1 (stereo not given),,18.4 µM (active)

SMILES,"activity change, negative = growth inhibition",Potency
O=C(NCCCN1CCCCCC1)c1ccc(N2CCCC2=O)cc1,-2.76% (inactive),
O=C(Cc1c(F)cccc1Cl)Nc1ccc(-n2cnnn2)cc1,-10.1% (inactive),
COc1cc(Br)cc2cc(S(=O)(=O)c3ccccc3)c(=O)oc12,-2.21% (inactive),
CCNC(=O)COc1cc(C)c(Br)c(C)c1,1.43% (inactive),
O=C(Nc1cccc(-c2cscn2)c1)C1CCN(Cc2ccsc2)CC1,-8.03% (inactive),
CC(=O)N1Cc2cc(C(=O)NCc3cccc(F)c3)nc(-c3cccc(C4=CCCCC4)c3)c2[C@H]1CCO,,16.4 µM (active)
Cc1nc2ccccn2c(=O)c1NC(=O)c1ccc(Br)o1,-7.88% (inactive),
COc1ccc(N2CCN(C(=O)Cn3cnc4sc(C)c(S(=O)(=O)N5CCOCC5)c4c3=O)CC2)cc1,,18.4 µM (active)
O=C(O)c1cc(S(=O)(=O)N(Cc2ccccc2)c2ccccc2)ccc1Cl,-0.896% (inactive),
CCCn1c(N)c(C(=O)CSc2nnc(-c3cccnc3)n2-c2ccc(C)cc2C)c(=O)[nH]c1=O,-27.8% (inactive),
NC(=O)Cn1cc(/C=N\NS(=O)(=O)c2ccccc2)c2ccccc21,19.2% (inactive),
CCCc1nc(SCC(=O)Nc2ccccc2OC)c2c(=O)n(C)c(=O)n(C)c2n1,,23.1 µM (active)
Cc1ccc(S(=O)(=O)N2[C@@H](c3cccc(Cl)c3)C(C(=O)O)=CC[C@H]2c2ccc(Cl)c(Cl)c2)cc1,-23.6% (inactive),
O=C1COc2ccc(S(=O)(=O)Nc3ccc(OC(F)(F)F)cc3)cc2N1,-26% (inactive),
O=C1c2ccccc2C(=O)N1CCCc1nc(-c2ccccc2)no1,-6.95% (inactive),
Cc1cc(C)c(OCCN2CC(C)OC(C)C2)c(Br)c1 (stereo not given),,16.4 µM (active)
CC1CC(C)(C)CC2(C1)NC(=O)N(CC(=O)Nc1nccs1)C2=O (stereo not given),3.31% (inactive),
Cc1cccc(-n2c(SCC(=O)Nc3cccc(S(=O)(=O)NC4=NCCCCC4)c3)nc3ccccc3c2=O)c1C,,16.4 µM (active)
CCOCCCNC(=O)C1(O)c2cc(Br)ccc2NC(=O)N1c1ccc(C)c(C)c1 (stereo not given),10.1% (inactive),
COc1ccc(C(=O)N2CCCN(C)CC2)c(OC)c1,4.37% (inactive),
O=C(NNC(=S)NCCCN1CCOCC1)c1ccncc1,3.65% (inactive),
CNC[C@H]1OCc2cnnn2CCCC(=O)N([C@H](C)CO)C[C@@H]1C,14.2% (inactive),
CC(C)CNC(=O)COC(=O)/C=C/c1ccco1,-4.26% (inactive),
CCOC(=O)CSc1nnc(CNc2ccc(F)cc2)o1,-5.09% (inactive),
CCCC(=O)NC(C)C(c1cccs1)N1CCN(c2ccccc2)CC1 (stereo not given),-22.2% (inactive),
COc1cc2c(cc1OC)CC(=O)N(CCCN(C)C[C@H]1Cc3cc(OC)c(OC)cc31)CC2,-20.3% (inactive),
COc1ccc(-c2nc(SCC(=O)N3CCOCC3)n[nH]2)cc1,9.09% (inactive),

SMILES,"activity change, negative = growth inhibition",Potency
COc1cc(/C=C(\C#N)C(=O)Nc2ccc3ccccc3c2)c([N+](=O)[O-])cc1OC,-10.2% (inactive),
CC(=O)c1c(C)[nH]c(C(=O)NCc2ccc(C)cc2)c1C,-28.4% (inactive),
C=C(C)CNC(=S)/N=c1\scc(C)n1CC,,20.6 µM (active)
CC(C)(C)n1ncc2c(=O)n(Cc3ccc(Cl)cc3)cnc21,,23.1 µM (active)
CCOC(=O)c1ccccc1NC(=O)c1nn(-c2ccc(OC)c(Cl)c2)c(=O)c2c1c1ccccc1n2C,-5.84% (inactive),
Cc1ccc2c(c1)C1C[N+](C)(CC(=O)c3ccccc3)CCC1N2C(=O)c1ccccc1Cl (stereo not given),8.16% (inactive),
COc1ccc(/C(C)=N/NC(=O)c2ccc3nc[nH]c3c2)cc1,1.6% (inactive),
Cc1ccc(SC(=O)COc2ccc(C)c(C)c2)cc1,-15.4% (inactive),
COc1ccc(C(=O)NCc2ccc(Cl)cc2)cc1S(=O)(=O)N1CCCC1,-9.45% (inactive),
O=C(NCc1ccncc1)C(=O)NCc1ccco1,,inactive
CCOC(=O)N1CCN(C(=O)C2CCN(Cc3ccc(OC)cc3OC)CC2)CC1,-4.56% (inactive),
CCN1C(=O)C(CC(=O)Nc2cc(C)ccc2C)SC1=Nc1ccc(S(N)(=O)=O)cc1 (stereo not given),-22.5% (inactive),
O=C(OCC(=O)N1CCOCC1)c1ccc2ccccc2c1,-8.74% (inactive),
CC(=O)C1=C(O)C(=O)N(c2ccc(Br)cc2)C1c1ccc([N+](=O)[O-])cc1 (stereo not given),21.4% (inactive),
O=C(CC1Oc2ccccc2NC1=O)NCCCN1CCN(Cc2ccccc2)CC1 (stereo not given),0.2% (inactive),
CC(C)OCC(O)CN1CCN(C(c2ccccc2)c2ccccc2)CC1 (stereo not given),-29.4% (inactive),
Cc1cccc(C(=O)Nc2ccc(S(=O)(=O)N3CCCCC3c3cccnc3)cc2)c1 (stereo not given),,18.4 µM (active)
CC(=O)Oc1cc2c(C(=O)NCCN3CCOCC3)c(C)oc2c2ccccc12,,16.4 µM (active)
COc1ccccc1C1CC(=O)n2c(nc(-c3ccccc3)c2-c2ccccc2)S1 (stereo not given),4.33% (inactive),
COc1ccc(C)cc1N(CC(=O)N1CCCC1)S(=O)(=O)c1ccccc1,2.67% (inactive),
Cc1sc2ncn(CC(=O)NCCCC(=O)NCc3ccc(F)cc3)c(=O)c2c1C,-8.84% (inactive),
CC(C#N)OC(=O)c1cccnc1SCC(=O)Nc1ccc2c(c1)OCO2 (stereo not given),-14.2% (inactive),
O=c1[nH]c2c(c(=O)n1-c1ccccc1)CCO2,-19.7% (inactive),
Nc1c(C(=O)O)cnn1-c1ccccc1,-27.1% (inactive),
Cc1cc(-n2nc(C)cc2C)n2nc(C)c(-c3ccccc3)c2n1,-1.3% (inactive),
C/C(=N/NC(=O)CSc1ccccn1)c1ccc([N+](=O)[O-])cc1,2.71% (inactive),
COc1cccc(NC(=S)NC(=O)c2c(Cl)c(C)nn2C)c1,-8.21% (inactive),

SMILES,"activity change, negative = growth inhibition",Potency
COCCn1c(N)c(NCc2ccccc2)c(=O)[nH]c1=O,-23.5% (inactive),
O=C(NCCc1ccc(F)cc1)c1n[nH]c2ccccc12,-12.6% (inactive),
Cn1c(SCc2ccc(F)cc2)nnc1-c1ccncc1,6.54% (inactive),
Cc1cc2ccccn2c1C(=O)c1cccc(S(=O)(=O)N2CCOCC2)c1,,16.4 µM (active)
O=C(COc1nsnc1N1CCOCC1)Nc1ccccc1Cl,1.23% (inactive),
COc1ccc(CC(NC(C)=O)C(=O)N2CCN(C(=O)Nc3cccc(Cl)c3)CC2)cc1OC (stereo not given),-22.7% (inactive),
CC(=O)OC[C@H]1O[C@@H](O[C@H]2[C@H](O)[C@@H](OC(=O)c3ccccc3C(=O)O)[C@H](O)O[C@@H]2COC(C)=O)[C@H](O)[C@@H](OC(=O)c2ccccc2C(=O)O)[C@@H]1O,-0.0815% (inactive),
CC(C)OC(=O)C(C#N)c1nc2ccccc2nc1N1CCN(Cc2ccccc2)CC1 (stereo not given),,23.1 µM (active)
Cc1nnc(NC(=O)Cn2c(=O)sc3ccccc32)s1,-4.38% (inactive),
CNC(=S)NNC(=O)c1oc2nc(-c3ccccc3)cc(-c3ccco3)c2c1N,-24% (inactive),
O=C(NN1CCOCC1)c1cccc(F)c1,-5.34% (inactive),
Cc1ccc(C(=O)COC(=O)c2cccc(N3C(=O)c4c(C)nc5ccccc5c4C3=O)c2)cc1C,14.6% (inactive),
O=C(Nc1cccc(NC(=O)c2cccc(F)c2)c1)c1ccccc1,-9.75% (inactive),
Cc1ccc(C(=O)Nc2ccc(OCc3cc(=O)n4c(C)csc4n3)cc2)cc1,-16.5% (inactive),
COc1ccc(CC(=O)Nc2c(C(N)=O)oc3ccccc23)cc1,2.8% (inactive),
O=C(CSc1ncn[nH]1)N/N=C/c1ccc(F)cc1,-2.04% (inactive),
CCc1ccc(S(=O)(=O)c2nnn3c2nc(NCc2ccccc2OC)c2cc(Cl)ccc23)cc1,-12.5% (inactive),
NC(=O)CCCC1=NS(=O)(=O)c2ccccc2N1,2.92% (inactive),
Cc1ccccc1OCC(=O)Nc1ccc2c(c1)ncn2C,-1.77% (inactive),
N#CCSc1ccccc1NC(=O)CN1C(=O)NC(CCc2ccccc2)C1=O (stereo not given),-11.9% (inactive),
Cn1cccc1C(=O)N1CCC2(CC1)CN(c1cccc(-c3ccccc3)c1)C2,,16.4 µM (active)
CC(C)(C)NC(=O)C(c1ccco1)N(Cc1ccc2c(c1)OCO2)C(=O)Cn1nnc2ccccc21 (stereo not given),-25.3% (inactive),
O=C(Nc1cccc(S(=O)(=O)N2CCCC2)c1)c1cncc(Br)c1,,13 µM (active)
N#CCCC(C#N)(c1cccnc1)N1CCOCC1 (stereo not given),-1.39% (inactive),
